A selection: hits, their analogues and other compounds. The true share with any hit is near 2.4%.
D2 PAM-1 = positive allosteric modulators of human D2 dopamine receptor. P14416. DiscoveRx D2 beta-arrestin cells, luminescence, 90 min; 100% = 57 uM dopamine signal. potentiation, % (no concentration beside the values). 360,000 tested, 0.23% active; in the data active = potentiation above about 50%
Target sequence (P14416 whole entry, looked up): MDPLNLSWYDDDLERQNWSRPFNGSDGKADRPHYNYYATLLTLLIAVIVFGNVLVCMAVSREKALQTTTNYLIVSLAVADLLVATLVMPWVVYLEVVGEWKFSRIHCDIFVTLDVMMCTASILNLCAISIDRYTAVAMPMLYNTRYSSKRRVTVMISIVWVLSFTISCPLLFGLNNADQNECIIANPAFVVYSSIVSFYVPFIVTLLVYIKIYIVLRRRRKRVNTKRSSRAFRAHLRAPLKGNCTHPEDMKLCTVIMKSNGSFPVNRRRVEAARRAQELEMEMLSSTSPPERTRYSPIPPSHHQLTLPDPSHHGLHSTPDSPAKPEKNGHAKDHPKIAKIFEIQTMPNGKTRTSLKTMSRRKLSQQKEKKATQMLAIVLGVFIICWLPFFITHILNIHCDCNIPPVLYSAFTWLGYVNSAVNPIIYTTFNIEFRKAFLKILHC
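PathHunter beta-arrestin assay in DiscoveRx D2 cells. Compounds were added with an EC20 of dopamine (50 nM final) for 90 min at 37 deg C. Luminescence was read 1 h after detection reagent, with 57 uM dopamine as the EC100 control.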
D2 antag = antagonizes the human D2 dopamine receptor; inhibition, % at 10 µM; AID 485344; 340,000 tested, 2% active; HEK293 TREx D2 cells, calcium flux, dopamine EC80; P14416; in the data active = inhibition above about 30%; inactive = below that, where a call was filed; note: 0% is about no effect
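Overnight-induced (tetracycline, 30 C) HEK293 T-REx cells carrying force-coupled D2 receive a no-wash calcium dye, then compound, then EC80 dopamine at 180 s; signals are read kinetically throughout.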
D2 ag-1 = D2 dopamine receptor (human) agonism | P14416 | HEK293 T-REx D2 cells, calcium flux agonist mode | activation, % at 2 µM | 340,000 tested, 0.53% active;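 active = activation over 3 SD above normal in the single-dose calcium agonist read, cut at about 30% in these data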; note: 0% is about no effect
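Agonism scored from kinetic calcium signal (1 read/sec, 180 s) following compound pin transfer, after a 10 s baseline. Cells: HEK293 Trex line expressing inducible D2 receptor coupled to calcium, dye-loaded after overnight culture at 30 C.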
D2 ag-2 = activates the human D2 dopamine receptor. P14416. DiscoveRx PathHunter D2 beta-arrestin, luminescence, 90 min; 100% = 57 uM dopamine signal. activation, % (concentration not given with the values). 360,000 tested, 0.084% active; in the data active = activation above about 40%
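Agonist mode: compounds alone added to overnight-plated D2 PathHunter cells for 90 min at 37 C, with 57 uM final dopamine (EC100) defining full response. Beta-arrestin recruitment detected by chemiluminescent reagent, read after 1 h at ambient temperature.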
D2 PAM-2 = positively modulates the human D2 dopamine receptor allosterically. P14416. HEK293 T-REx D2, calcium flux, EC20 dopamine potentiation. potentiation, % at 10 µM. 340,000 tested, 0.34% active;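 active = potentiation over 3 SD above the plate norm, cut at about 30% in these data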; note: 0% is about no effect
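Cells plated with tetracycline inducer and held overnight at 30 C; calcium dye loaded 30–90 min at room temperature; baseline taken, compound added and read 180 s; EC20 dopamine then added and read 180 s.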
An asterisk follows results filed as active; ? = inconclusive; . = not tested or not shown.

SMILES	D2 PAM-1	D2 antag	D2 ag-1	D2 ag-2	D2 PAM-2
Cc1ccc(/C=C/c2onc(C)c2S(=O)(=O)N2CCC(C(=O)NCc3ccc(OC(C)C)cc3)CC2)cc1	.	.	0	.	1
COc1cccc(C(=O)Nc2ccccc2C(=O)OCc2cc(=O)n3nc(C4CC4)sc3n2)c1	.	.	.	.	-2
CCCOc1cccc(C(=O)NCCNC(=O)c2ccco2)c1	1	57*	-1	-5	11
O=C(NC1CCN(Cc2ccc(Cl)c(Cl)c2)CC1)c1ccccc1	-37	81*	-2	2	-29
O=C(Oc1ccc2ccccc2c1)c1ccco1	2	-7	0	-3	-6
CCn1cc(CN2CCC(n3nccc3NC(=O)c3ccccc3OC)CC2)cn1	-10	21	-1	-2	-11
O=C(Nc1nnc(SCC(=O)N2CCCCC2)s1)c1ccc(F)cc1F	1	55*	0	3	-3
CCC1CN(C(=O)N2CCC(C(=O)Nc3cc(C)ccc3C)CC2)c2ccccc2O1 (stereo not given)	.	.	-1	.	-1
COc1ccc(C(=O)NNC(=O)c2ccc(C(C)(C)C)cc2)cc1	7	5	0	5	.
c1ccc2oc(CCc3nc4ccccc4o3)nc2c1	5	.	.	-1	14
Cc1cn([C@H]2C[C@H](O)[C@@H](CNCc3ccc(Oc4cc(-n5cccn5)ncn4)cc3)O2)c(=O)[nH]c1=O	5	.	.	-7	.
Cc1ccc(S(=O)(=O)N(C)C)cc1NC(=S)NCCc1ccccn1	-19	34*	0	1	-26
CC1CCN(CCCCOc2ccc(F)cc2)CC1	-11	44*	1	1	-14
CCOC(=O)CSc1nnc(NC(=O)c2cc([N+](=O)[O-])cc([N+](=O)[O-])c2)s1	63*	2	0	9	-1
COc1ccc(OC)c(CNc2nc3ccccc3n2CCN2CCCCC2)c1	-19	34*	0	-5	-21
CCOC(=O)C1CCN(C(=O)Cn2nc(C)n3c(cc4c(OC)cccc43)c2=O)CC1	.	.	.	.	-16
COc1ccc(OC)c(NS(=O)(=O)c2ccc(N3CCCCS3(=O)=O)cc2)c1	.	.	0	.	3
O=C(O)CCc1ccc(-c2cccs2)n1CCC(=O)O	10	-1	1	-4	8
COc1ccc(Nc2ncnc3c2cnn3-c2ccc(C)cc2C)cc1	.	.	0	.	-6
COc1cc(Cl)c(C)cc1NC(=O)CSc1cc(-c2ccccc2)nc(C)n1	.	.	1	.	-17
CCCCN(C)C(=O)c1cccc(OC2CCN(CC(C)(C)C)CC2)c1	-2	67*	1	0	-1
CCOC(=O)c1cc2c(=O)n3ccccc3nc2n(CC2CCCO2)c1=NC(=O)c1ccccc1OCC (stereo not given)	.	.	0	.	0
CC(C)C1Nc2ccc(S(N)(=O)=O)cc2C2C=CCC21 (stereo not given)	52*	16	1	5	2
CN1CCN(c2ccccc2NC(=O)COc2ccc(Cl)cc2)CC1	-31	30*	0	-1	-6
CCOC(=O)c1c(C)[nH]c(C(=O)COC(=O)C2CC2)c1C	-3	-9	0	0	-8
SMILES	D2 PAM-1	D2 antag	D2 ag-1	D2 ag-2	D2 PAM-2
COC(=O)/C(=C/c1cccc([N+](=O)[O-])c1)NC(=O)c1ccc(OC)cc1	2	10	-1	0	6
CCCCOc1ccc(CN2CCCCC2)cc1	-17	52*	0	-3	-10
O=C(NC1CCN(Cc2ccccc2)CC1)c1ccccc1	-23	74*	0	-4	-26
CCN(CC)CCn1c(NCc2cccc(OC)c2)nc2ccccc21	-39	44*	0	-6	-19
CN(C)/C=N/c1cc(=O)[nH]c(=O)n1CC1CC1	-7	-9	1	-1	-1
c1ccc(N2CCN(c3nc4ccccc4n4nnnc34)CC2)cc1	19	-9	1	0	8
Cc1ccccc1-c1nnc(CN2CCN(c3ccccn3)CC2)o1	.	.	.	.	-19
COc1ccc(NC2c3ccccc3C(=O)N2c2ccccn2)cc1 (stereo not given)	2	41*	-1	-2	-4
CON(C)c1nc(Oc2ccc(=O)[nH]n2)nc(N(C)C)n1	-3	-9	0	-1	45*
C[C@@H](CN1C2=NC[C@H](C)N2C[C@H]1Cc1ccc(O)cc1)NC(=O)CCC1CCCCC1	-33	52*	0	-4	-18
CCOc1ccc(CCNC(=O)CSCC(=O)Nc2ccc(OC)cc2)cc1OCC	1	31*	-1	-1	8
CC(=O)N1CCc2cc(Br)cc(S(=O)(=O)N3CCC(C)CC3)c21	.	.	-2	.	23
COC(=O)c1ccc(OCC2c3cc(OC)c(OC)cc3CCN2C(=O)Cc2ccc(OC)c(OC)c2)cc1 (stereo not given)	.	.	0	.	-10
c1nc(NCC2(N3CCOCC3)CCCCC2)c2ccsc2n1	-8	-3	-2	-1	38*
CCN(CC(=O)Nc1cc(Cl)ccc1C)C(=O)CSCc1c(C)noc1C	-10	33*	0	0	-16
O=C(NN1C(=O)c2cc(Br)ccc2NC1c1ccccc1Cl)c1ccncc1 (stereo not given)	-20	.	.	-4	.
Cc1ccc(F)c(S(=O)(=O)NC(=O)C2(C)CCN2C(=O)CC2CCCCC2)c1 (stereo not given)	-5	.	.	-2	.
COc1ccc(S(=O)(=O)N(CC(=O)NCCSc2ccccc2)c2ccc(Cl)cc2)cc1	.	.	-2	.	10
CCCCCn1c(CNC(=O)c2ccc(F)cc2)nc2ccccc21	.	.	.	.	-19
Cc1ccc(-c2nc3ncccn3c2Nc2ccc3c(c2)OCO3)o1	63*	-4	0	11	12
COc1ccc2oc(-c3ccc(NC(=O)c4ccc(Cl)cc4Cl)cc3)nc2c1	.	.	0	.	-6
c1csc(CNc2ncnc3sccc23)c1	-7	.	.	-2	.
CN1C(=O)/C(=C/c2cc(C(C)(C)C)c(O)c(C(C)(C)C)c2)NC1=S	52*	-2	-2	?	2
COc1cccc(C(=O)O/N=C(\N)Cc2ccc(Cl)cc2)c1	125*	0	0	?	-3
CCOc1ccc(C(=O)OCc2cc(=O)n3nc(C4CCCCC4)sc3n2)cc1	.	.	.	.	-4
